The whole screen tested about 4,900 compounds, of which about 2,100 (43%) were called active.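 The calls were made as follows: active = thallium signal inhibited by more than 5 SD of the compound-free buffer control wells, on both duplicate plates; inactive = the rest.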 So high a share suggests a set chosen from earlier hits. The list is a sample of the results.

Sequence of Potassium channel subfamily K member 9 (Homo sapiens) (Q9NPC2 whole entry, looked up): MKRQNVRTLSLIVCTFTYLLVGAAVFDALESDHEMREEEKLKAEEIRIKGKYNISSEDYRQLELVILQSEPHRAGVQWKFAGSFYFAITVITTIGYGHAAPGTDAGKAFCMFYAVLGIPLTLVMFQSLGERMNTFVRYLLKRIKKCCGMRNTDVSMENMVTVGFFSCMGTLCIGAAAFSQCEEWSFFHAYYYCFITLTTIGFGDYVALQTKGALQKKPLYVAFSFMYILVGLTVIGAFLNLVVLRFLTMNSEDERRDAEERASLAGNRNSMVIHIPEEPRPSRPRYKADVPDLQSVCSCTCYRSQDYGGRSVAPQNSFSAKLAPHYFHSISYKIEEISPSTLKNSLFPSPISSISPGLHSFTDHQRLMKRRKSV

The assay has as its target Potassium channel subfamily K member 9 (Homo sapiens) (UniProt Q9NPC2). The experiment in a line: blockers of human TASK-3 (KCNK9) channel – HEK293 cells, thallium flux, duplicate, confirmation (AID 492992).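 As to inhibition: 0% = assay buffer control wells without compound.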 To be noted: FluxOR thallium flux fluorescence, at 10 µM; hits give high values.
For `Cc1[nH]c2ccccc2c1CCN(Cc1cccs1)C(=S)NC(C)(C)C`, the inhibition result is “inactive”.
The figure for `CCCCCn1c(=O)c(C(=O)OCC)c(Cl)c2ccccc21` is 45.5% (active); for `Cc1ccc(C(=O)c2c(NC(=O)c3ccccc3)sc(C)c2C)cc1` it is “inactive”.
Regarding `O=C(Nc1ccc(Br)c2cccnc12)c1ccc(Cn2cc([N+](=O)[O-])cn2)o1`, the inhibition result was “inactive”.
In the case of `O=C1/C(=C/c2ccc3c(c2)OCO3)CCC/C1=C\c1ccc2c(c1)OCO2`, the inhibition result was “inactive”.
Regarding `CCCCCCCCCCOC(=O)Cn1c(COc2cccc(OC)c2)[n+](C)c2ccccc21`, the inhibition was 67% (active).
With `CC1(C)CC(N2CCN(C(c3ccccc3)c3ccccc3)CC2)=CC(=[N+]2CCCCC2)C1`, the inhibition was 68% (active).
Consider `Cc1ccc(OCc2cc(C(=O)N(C)CCc3ccccc3)no2)cc1C`, for which the inhibition entry is “inactive”.
Consider `CCC(C)(C)n1nnnc1C(c1cccs1)N1CCN(c2nc3ccccc3s2)CC1` (stereo not given), for which the inhibition was 39% (active).
For `C=CCN(N=Nc1cccc([N+](=O)[O-])c1)c1cccc([N+](=O)[O-])c1`, the inhibition is 57.5% (active).
As to `O=c1cc(CN2CCN(c3cccc(Cl)c3)CC2)c2cc3c(cc2o1)CCCC3`, the inhibition result is “inactive”.
In the case of `C=CCOc1ccc(/C=N/NC(=O)C(C)Sc2ccccn2)cc1OCC` (stereo not given), the inhibition was 46.5% (active).
On to `Cc1ccc2c(c1)N(C(=O)CCC(=O)N1CCc3ccccc3C1)CCO2`, for which the inhibition result was “inactive”.
`COc1ccc(C2CC(c3cccs3)=NN2c2ccccc2)cc1` (stereo not given): the inhibition was 50% (active).
For the compound `Cc1ccc(SCC(=O)c2cc(C)c(OC(=S)N(C)C)c(C)c2)cc1`, the inhibition result was “inactive”.
For `Cc1ccc(N2CCN(S(=O)(=O)c3ccc(F)cc3)CC2)c(C)c1` the value was “inactive”; for `CCOc1ccc(C(C)C)cc1S(=O)(=O)n1nc(C)cc1C`, 33% (active).
On to `COc1ccc(-c2noc(CSc3ccc(C)cc3)n2)cc1`, for which the inhibition result was “inactive”.
As for `Cc1cccc(NC(=O)N(Cc2cc3cc(C)cc(C)c3[nH]c2=O)CC2COCCO2)c1` (stereo not given), the inhibition result is “inactive”.
Regarding `COc1cccc(C(=O)NCCSc2ccc(Br)cc2)c1`, the inhibition result was “inactive”.
`CCCC1=Nc2cc(C(=O)NCc3ccco3)ccc2Sc2ccccc21`: the inhibition was 31.5% (active).
Turning to `O=C(CSCc1ccc(Cl)cc1)N1CCN(Cc2ccc3c(c2)OCO3)CC1`, the inhibition entry was “inactive”.
With `Cc1ncoc1C(=O)N1CCCC(C(=O)c2ccc3c4c(cccc24)CC3)C1` (stereo not given), the inhibition entry is “inactive”.
Consider `Cc1cc2ccccn2c1C(=O)c1cccc(S(=O)(=O)N2CCOCC2)c1`, for which the inhibition result was “inactive”.
`O=C1CC(c2ccccc2)=NN1c1ccc([N+](=O)[O-])cc1`: the inhibition entry was “inactive”.
As for `Clc1cccc(-c2nc3nc4ccccc4nc3n2Cc2ccco2)c1`, the inhibition was 32% (active).
With `CC1=C/C(=N\OS(=O)(=O)c2ccccc2)C=CC1=O`, the inhibition entry is “inactive”.
With `COc1cccc(COC(=O)C2CCN(S(=O)(=O)c3ccc(Cl)cc3)CC2)c1OC`, the inhibition result was “inactive”.
For `Cc1cccc(NC(=O)c2sc3nc4c(c(-c5ccco5)c3c2N)CCC4)c1`, the inhibition was 58.5% (active).
With `COCCNc1cc(-c2ccccc2)nc2cc(-c3cccc(F)c3)nn12`, the inhibition is 53.5% (active).
The figure for `Cc1cccc2cc(CN(Cc3nnnn3Cc3ccccc3)C3CCCC3)c(=O)[nH]c12` is 27% (active).
Regarding `Cc1ccc(C(=O)c2c(NC(=O)c3ccncc3)sc3c2CCCC3)cc1`, the inhibition entry is “inactive”.
As for `COc1ccc(C(=O)NN2C(=O)C3C(c4ccccc4)C=CC(c4ccccc4)C3C2=O)cc1` (stereo not given), the inhibition entry was “inactive”.
For `CCOC(=O)C1=C(C)Nc2sc(C(=O)c3ccc(Br)cc3)c(N)c2C1c1ccc(C(=O)OC)cc1` (stereo not given) the value was 31% (active); for `O=C(OCC(=O)N(CCc1ccccc1)Cc1ccccc1)c1ccccc1[N+](=O)[O-]`, 58.5% (active).
Turning to `Cc1cc(Cl)ccc1C(=O)C1CCCN(C(=O)CCN2CCCO2)C1` (stereo not given), the inhibition result is “inactive”.
`CCOC(=O)Cc1cc(=O)[nH]c(=O)[nH]1`: the inhibition was 25% (active).
With `Cc1ccc(CN(N=Nc2nonc2N)c2nonc2N)c(C)c1`, the inhibition is 68.5% (active).
The figure for `COc1cccc(COc2ccc(N(C)S(=O)(=O)c3ccccc3)cc2)c1` is 50% (active); for `Cc1cc(C)cc(OCC(=O)Nc2cc(NC(=O)COc3cc(C)cc(C)c3)cc(C(=O)O)c2)c1` it is “inactive”; for `Cc1ccc(Cn2ccc(NC(=O)c3cc(C(C)C)on3)n2)cc1` it is “inactive”.
Turning to `O=C1/C(=C/c2ccc(F)cc2)SC(=S)N1NS(=O)(=O)c1ccccc1`, the inhibition result was “inactive”.
As for `COCCN(C(=S)Nc1cccc(Cl)c1C)C(C)c1ccco1` (stereo not given), the inhibition result was “inactive”.
The figure for `Cc1ccc(NC(=O)c2cc([N+](=O)[O-])ccc2Cl)c(O)c1` is 58.5% (active); for `Cc1cc2ccccn2c1C(=O)c1cccc(F)c1` it is “inactive”.
Regarding `COC(=O)c1cc(NC2c3ccccc3C(=O)N2c2ccc(Cl)cn2)cc(C(=O)OC)c1` (stereo not given), the inhibition was 29.5% (active).
In the case of `O=C(CSCc1ccc(Br)cc1)Nc1ccc(S(=O)(=O)N2CCCCCC2)cc1`, the inhibition result was “inactive”.
In the case of `COc1ccc(C(=O)Nc2ccccc2C(=O)N/N=C/c2ccccc2OC)cc1`, the inhibition is 36.5% (active).
Take `O=C(COC(=O)/C(=C/c1cccs1)c1cccs1)NCc1ccccc1Cl`: the inhibition is 29% (active).
Consider `CN(CCC(=O)Nc1cc(S(=O)(=O)N(C)C)ccc1Cl)CC(=O)Nc1ccc(F)cc1`, for which the inhibition was 51.5% (active).
For `COc1cccc2sc(NNC(=O)c3nc4ccccc4s3)nc12` the value was “inactive”.
For `COc1ccc(C(=O)C2CCCN(C(=O)c3ccc(OC)o3)C2)c(C)c1` (stereo not given), the inhibition result was “inactive”.
Consider `Cc1ccc(C)c(NC(=S)NNC(=S)Nc2ccc(C(C)C)cc2)c1`, for which the inhibition entry was “inactive”.
As for `CC(C)(C)SCCSC1=CC(=O)CC(c2ccccc2)C1` (stereo not given), the inhibition entry was “inactive”.
For `COc1ccc([N+](=O)[O-])cc1-c1nc2ccccc2nc1-c1ccccc1`, the inhibition entry was “inactive”.
The entry for `Clc1ccc(Cl)c(Oc2ccc(Oc3nc(Cl)ccc3Cl)cc2)n1` is “inactive”; for `O=C1c2ccccc2C2=Nc3ccccc3SC(c3ccccc3F)C12` (stereo not given) it is 50% (active); for `Cc1ccc(OS(=O)(=O)c2ccc(-c3csc(C)n3)s2)c(C)c1` it is “inactive”.
`Cc1cc(OC(C)C(=O)Nc2ccc(S(=O)(=O)Nc3onc(C)c3C)cc2)cc(C)c1Cl` (stereo not given): the inhibition entry was “inactive”.
In the case of `Cc1ccc(C(=O)/C=C/c2c(C)nn(-c3ccccc3)c2Cl)cc1`, the inhibition entry was “inactive”.
On to `N#Cc1nc(Cc2cccc3ccccc23)oc1NCc1ccc2c(c1)OCO2`, for which the inhibition was 45% (active).
The entry for `CCn1cnc2scc(-c3ccc(C)c(C)c3)c2c1=O` is “inactive”; for `CSc1cccc(NC(=S)N(C(C)C)C(C)c2ccccn2)c1` (stereo not given) it is 66.5% (active); for `O=C(CC(NC(=O)c1ccccc1)c1ccccc1)Nc1ccc(F)c(F)c1` (stereo not given) it is “inactive”.
As to `COC(C(=O)Nc1ccc(S(=O)(=O)Nc2ccc(C)c(C)c2)cc1)c1ccccc1` (stereo not given), the inhibition entry was “inactive”.

For the origin of these results see PubChem BioAssay AID492992 (Johns Hopkins Ion Channel Center, 2010).
